43 compounds from PubChem BioAssay AID1259417 (TB Discovery Research, Infectious Disease Research Institute, 2018) can be followed below.

Molecules are shown by their SMILES. The whole screen tested about 1,100 compounds, of which about 760 (69%) were called active. No rule for the calls is given here. The set was probably picked from earlier hits. The list shows a part of the results.

For orientation: inhibition means the drop in the measured response relative to a control, in per cent.

The assay in a line: M. tuberculosis growth inhibition, HTS (AID 1259417).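 Also: bacteria grown with compound for 5 days at 37 °C.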 As to conditions: stronger effect = higher value, concentration not given here.
Setting [1] is: M. tuberculosis DsRed fluorescence growth inhibition.
[2] abbreviates: M. tuberculosis growth inhibition.

For `O=C1C=C(c2ccccc2)C(=O)c2ccccc21`, the inhibition was 12% (active) under setting [1] and 58.3% under setting [2].

As to `c1ccc(C2=Nc3ccccc3OC2)cc1`, the inhibition runs as follows: under setting [1], 97.6% (active); under setting [2], 97.5%.

Take `COc1ccccc1NC(=O)CSc1nc(-c2ccccc2)cc(C(F)(F)F)c1C#N`: the inhibition by setting is: under setting [1], 0.888% (inactive); under setting [2], 24.8%.

For `CCCCNC(=O)Nc1nnc(-c2ccc(Cl)cc2)o1`, the inhibition reads like this: under setting [1], 14.7% (inactive); under setting [2], 4.64%.

Consider `O=C(OCC(=O)c1c[nH]c2ccccc12)c1ccc([N+](=O)[O-])s1`, for which the inhibition runs as follows: under setting [1], 61.6% (active); under setting [2], 52.7%.

For `OC(COc1ccccc1Cl)CN1CCN(C(c2ccccc2)c2ccccc2)CC1` (stereo unspecified), the inhibition under setting [1] is -4.97% (inactive) and the inhibition under setting [2] was determined as -9.36%.

Turning to `CCOC(=O)C1CCN(C2=NC(=O)C(=Cc3ccc(Cl)cc3Cl)S2)CC1`, the inhibition by setting is: under setting [1], 51.5% (active); under setting [2], 55.8%.

On to `COC(=O)c1sccc1NC(=O)c1c(F)c(F)c(F)c(F)c1F`, for which the inhibition runs as follows: under setting [1], 99.1% (active); under setting [2], 97.7%.

As for `Cc1ccc2sc(NNC(=O)C3COc4ccccc4O3)nc2c1C` (stereo unspecified), the inhibition was -2.21% (inactive) under setting [1] and -8.62% under setting [2].

For `CSc1ncc(C(=O)NCc2ccco2)cn1`, the inhibition was 35.2% (active) under setting [1] and 25.2% under setting [2].

As for `CC(C)(C)c1cc(Cl)c(O)c(NC(=S)NC(=O)c2cccc3ccccc23)c1`, the inhibition is 80.4% (active) under setting [1] and 78.3% under setting [2].

On to `COC(=O)COc1ccc(C=C(C#N)c2nc3ccccc3[nH]2)cc1`, for which the inhibition is, setting by setting: under setting [1], 59.4% (active); under setting [2], 79.9%.

`CSc1ncnc2c1ncn2CC(=O)Nc1ccc(C)c(C)c1`: the inhibition under setting [1] was 32.5% (active) and the inhibition under setting [2] was determined as 19.8%.

For the compound `CCOC(=O)COc1ccc2c(=O)c(Oc3cnn(-c4ccccc4)c3)c(C)oc2c1`, the inhibition was 79% (active) under setting [1] and 94.4% under setting [2].

As for `O=C(OCn1nnc2ccccc2c1=O)c1ccco1`, the inhibition reads like this: under setting [1], 20.6% (active); under setting [2], 47%.

For the compound `COc1cccc(-c2csc(N3CCN(C(=O)NC45CC6CC(CC(C6)C4)C5)CC3)n2)c1`, the inhibition runs as follows: under setting [1], 3.33% (inactive); under setting [2], -30.6%.

Regarding `Cc1ccc(C(C)C)c(OCCCCn2ccnc2)c1`, the inhibition under setting [1] was 98.9% (active) and the inhibition under setting [2] was determined as 100%.

For `CC1=CC(C)(C)Nc2ccc(OC(=O)c3cccnc3)cc21`, the inhibition runs as follows: under setting [1], 9.4% (active); under setting [2], 36.8%.

`[O-][n+]1onc2c3cc(-c4ccccc4)nnc3ccc21`: the inhibition runs as follows: under setting [1], 80.6% (active); under setting [2], 96.7%.

As for `O=C(OCn1nnc2ccccc2c1=O)c1cccs1`, the inhibition was 42.4% (active) under setting [1] and 57.1% under setting [2].

For `O=[N+]([O-])c1ccc(N2CCN(CCO)CC2)cc1NCCOc1cccc2ccccc12`, the inhibition was 10.3% (inactive) under setting [1] and -3.69% under setting [2].

As for `O=C(Nc1nnc(C2=COCCO2)o1)c1ccc(F)cc1`, the inhibition under setting [1] was 17.6% (inactive) and the inhibition under setting [2] is 29.2%.

In the case of `COc1ccc(NC(=O)c2c(NC(=O)c3ccc([N+](=O)[O-])o3)sc3c2CCC3)cc1`, the inhibition is 96.5% (active) under setting [1] and 96.2% under setting [2].

For `COC(=O)C(C)Oc1ccc2c(=O)c(-c3ccc(Br)cc3)c(C)oc2c1` (stereo unspecified), the inhibition runs as follows: under setting [1], 32.6% (active); under setting [2], 92.3%.

In the case of `Cc1cccc(-c2nsc(SCC(=O)NCC3CCCO3)n2)c1` (stereo unspecified), the inhibition is 94.3% (active) under setting [1] and 76.8% under setting [2].

In the case of `CCOC(=O)C(C)Sc1ncnc2c1nnn2Cc1ccc(F)cc1` (stereo unspecified), the inhibition runs as follows: under setting [1], 2.2% (inactive); under setting [2], 19%.

For `Cc1nc2ccccn2c1C(=O)NCc1ccc2c(c1)OCO2`, the inhibition is, setting by setting: under setting [1], 99.7% (active); under setting [2], 99.6%.

In the case of `CCOC(=O)COc1ccc2c(C)c(CC(=O)OC)c(=O)oc2c1`, the inhibition is 11.2% (active) under setting [1] and 54.4% under setting [2].

Turning to `CCOC(=O)CSc1nc(N)c(C#N)c(CC(C)C)c1C#N`, the inhibition runs as follows: under setting [1], -5.9% (inactive); under setting [2], -4.83%.

Regarding `Cc1ccc(C(=O)Oc2cccc(NC(=O)c3ccccc3)c2)cc1C`, the inhibition under setting [1] is 0.632% (inactive) and the inhibition under setting [2] was 1.38%.

`O=C(CCc1ccccc1)Nc1nnc(-c2ccc(Cl)s2)o1`: the inhibition is 10% (inactive) under setting [1] and 26.7% under setting [2].

With `O=C(Nc1nnc(-c2cc(Cl)ccc2Cl)o1)c1ccc(Br)s1`, the inhibition under setting [1] is 96.9% (active) and the inhibition under setting [2] is 95.6%.

Consider `Cc1ccc(C(C)C)c(OCc2nn(CC(=O)c3ccc(OC(F)F)cc3)c3[n+]2CCCCC3)c1`, for which the inhibition under setting [1] is 100% (active) and the inhibition under setting [2] was 99.1%.

Regarding `Cc1nc2c(-c3ccc(Cl)cc3)cnn2c(N)c1-c1ccccc1`, the inhibition is 13.8% (inactive) under setting [1] and -1.8% under setting [2].

Regarding `CCCCC(=O)Nc1nnc(-c2ccc(Br)cc2)o1`, the inhibition is 5.72% (inactive) under setting [1] and 15.5% under setting [2].

For the compound `Cc1cc(=O)oc2cc(OCC(=O)OC3CCCCC3)ccc12`, the inhibition is, setting by setting: under setting [1], 36.4% (active); under setting [2], 72.1%.

Regarding `Cc1c(Cc2ccc(Cl)cc2)c(NCCCN(C)C)n2c(nc3ccccc32)c1C#N`, the inhibition under setting [1] was 14.4% (inactive) and the inhibition under setting [2] turned out to be -9.38%.

As to `CC(=O)OCC#CCSc1nnc(-c2ccc(Br)cc2)o1`, the inhibition under setting [1] was 49.2% (active) and the inhibition under setting [2] was found to be 48%.

In the case of `Cn1ccnc1C(O)c1cc(C(C)(C)C)c(O)c(C(C)(C)C)c1` (stereo unspecified), the inhibition reads like this: under setting [1], 22.8% (inactive); under setting [2], 28.3%.

Take `CCOc1ccc(C(=O)Nc2nnc(-c3ccccn3)o2)cc1`: the inhibition is, setting by setting: under setting [1], 3.93% (inactive); under setting [2], -4.77%.

Turning to `O=C(Nc1cccc(Cl)c1)c1cc(Br)ccc1Cl`, the inhibition by setting is: under setting [1], 76.3% (active); under setting [2], 46.1%.

Regarding `COc1cc2c(cc1NC(=O)Nc1ccc(Cl)cc1)oc1ccccc12`, the inhibition under setting [1] was 0.315% (inactive) and the inhibition under setting [2] is -15.8%.

In the case of `CCOc1ccc(NC(=O)CSc2nnc(-c3ccccc3Cl)o2)cc1`, the inhibition is 13.5% (inactive) under setting [1] and -1.29% under setting [2].
